The supplement of paper PMC3334620
In all, about 33,000 sequences were measured (“E-score (-0.5 to 0.5)”: median about -0.0034, highest 2% from about 0.25 on). This excerpt belongs to a sample that is enriched for the highest values.

Each sequence was assayed against T1, Yap3 (UniProt P38749) (assay: PBM E-score (8-mer binding enrichment) (E-score (-0.5 to 0.5)); higher = stronger / more preferred TF binding). Conditions: protein concentration: 100 nM; construct: GST-full length.
T1 sequence: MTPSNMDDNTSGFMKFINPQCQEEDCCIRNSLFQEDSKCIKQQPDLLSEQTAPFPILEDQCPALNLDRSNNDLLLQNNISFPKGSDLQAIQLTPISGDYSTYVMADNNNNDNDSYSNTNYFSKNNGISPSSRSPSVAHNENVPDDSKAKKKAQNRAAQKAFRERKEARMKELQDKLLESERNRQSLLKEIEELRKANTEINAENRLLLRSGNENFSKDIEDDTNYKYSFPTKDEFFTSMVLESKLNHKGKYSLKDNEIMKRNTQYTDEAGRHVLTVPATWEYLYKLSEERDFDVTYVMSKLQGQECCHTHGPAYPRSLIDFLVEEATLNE
Protocol: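 Universal 'all 10-mer' protein binding microarrays (Agilent AMADID 015681) probed with GST-tagged S. cerevisiae TFs (full-length or DBD) made by in vitro transcription/translation (PURExpress), about 100-200 nM. Bound TF was detected with fluorescent anti-GST. Each ungapped 8-mer (which stands for itself and its reverse complement) is scored by the PBM enrichment score (E-score), a modified Wilcoxon-Mann-Whitney statistic from -0.5 to +0.5, computed with the Universal PBM Analysis Suite. Scale: above 0.35 generally sequence-specific binding.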

Sequence | PBM E-score
ATCATTAA | 0.207
ATGGCCGA | 0.0282
ACAATCCG | 0.116
CAAGGGGG | -0.226
GTAACAGA | 0.105
GCATAATA | 0.283
ATATATGC | 0.224
TATATGGA | 0.108
CGATATCC | 0.146
AATAAGAG | 0.195
AATAGTTA | 0.0935
GTCAGTTA | 0.113
AATACGTG | 0.0823
CTTTGTTC | 0.0752
CCTTATTC | 0.0232
ATAAGTCC | 0.0332
AGATATAA | 0.211
CTTGTATA | 0.127
GAATAATC | 0.217
ACGATCAA | 0.0848
GGAATTTA | 0.173
CTTTTGCA | 0.227
CCATTACA | 0.272
AGCACACT | 0.0288
GCTTCTCA | -0.0894

Sequence | PBM E-score
GATATGGA | 0.263
CAAATAAA | 0.197
ATGTGTTA | 0.2
AATCGACA | 0.258
AATCGAAG | 0.256
GATAAATA | 0.233
GAGAAGCA | -0.118
TATTACCA | 0.196
CATTAGAA | 0.123
GATTTCAA | 0.0767
ATTTATAA | 0.273
CTTGAAAC | 0.177
CAGAGAAG | -0.127
CTACATTA | 0.11
TCACGTAA | 0.359
AATGCAAA | 0.262
AAATATAT | 0.285
AACGGAAG | 0.2
ATGGGAGG | -0.0823
ATAAGAAA | 0.207
GAGAAACA | 0.218
GTATAAAC | 0.206
GCATGACC | -0.158
AATCCCCA | -0.0814
ATCTTCTA | 0.0985

Sequence | PBM E-score
AATTAATA | 0.353
TATATTAA | 0.315
ACACGTAT | 0.0936
AGCAGAGA | -0.0117
AGATATTA | 0.162
ATCAGGCA | -0.0855
AATGGTCC | 0.113
AGAGGTAC | -0.248
ATGGTATG | 0.00998
GCTGGCTA | -0.196
AGCCTCAT | -0.158
ATGTGATA | 0.255
TTAACGAA | 0.179
AAATCCAG | 0.249
AGGGGTTG | -0.134
ATTATTTC | 0.302
ATCAGAGG | -0.132
ATTGCAAA | 0.0883
CGCCATCC | -0.247
CCCCGCCA | 0.0511
CATGGGCA | -0.0447
GCGTAAAA | 0.231
ACAATTCT | 0.0509
CATGATTA | 0.28
GCAGTGAA | 0.225

Sequence | PBM E-score
CTTTGTAA | 0.27
ACGAGGCT | 0.117
CTCGTAAC | 0.177
CAGTCTAC | -0.192
AAAGAAAG | 0.231
CGGCCCAG | -0.332
CTAATCAC | 0.271
TTATCAAA | 0.283
AATAAAAA | 0.27
CCTGAACG | -0.154
ACCTGCTG | 0.0821
CGTTGATC | 0.0509
CTCATTCC | 0.139
AAAAACAA | 0.28
AAGTATAA | 0.249
GTTATTGA | 0.117
AAATTCGC | 0.129
ATTACGTC | 0.33
ATAGTAAA | 0.238
GTCGCGAC | 0.324
ATATTACC | 0.276
CACCTCTA | 0.158
CCTGTAAA | -0.0789
GATATATA | 0.271
TATCTCAA | 0.256

Sequence | PBM E-score
ACTAAATA | 0.29
CGGTTCGA | 0.0689
GACTGAGC | -0.255
AGTGAGTG | -0.0641
CAAACTAA | 0.25
GAGAACAC | -0.00708
CTAAAGAA | 0.0205
CGTGCGAG | -0.0121
CGGAAATC | 0.12
CTTACTAA | 0.443
AAATATAA | 0.275
CAATGCTG | -0.114
GCCGAATA | 0.115
CCTGCGCA | -0.158
AAGGTATC | -0.00987
AAGGGTGA | -0.0745
CTTAGTCC | -0.0515
AGTGCATA | -0.0677
GTAATTGA | 0.115
CAAACTCC | -0.0365
GGTCTAGA | -0.104
CATTGGTA | 0.0377
CTAATAAA | 0.178
CCAATGAG | -0.0674
AAAGAAAA | 0.18

Sequence | PBM E-score
GTTACTCA | 0.161
AAGAATCC | -0.111
GCCTAATA | 0.0577
ACATTACA | 0.131
AATGTAAA | 0.231
ATTGAAAT | 0.263
TATTAAAA | 0.217
GAAATTAA | 0.342
AGATCTAC | 0.0426
AAGAAAAT | 0.273
CAGTAATC | 0.0876
GTCAAAGA | -0.0517
AATATCAG | 0.121
GCTTGGAC | -0.0766
AACTAATT | 0.149
ATCTGGAG | -0.165
CTTAGTCA | 0.373
TACATACA | 0.209
CGAGATAA | 0.29
ATGCGCAC | 0.0993
CCTAGACC | -0.146
AAATATTC | 0.162
CGGCGATC | -0.086
CCTGGTGC | -0.102
CCACTTAA | -0.071

Sequence | PBM E-score
CCCCACTA | -0.135
ACTCTAAG | -0.0616
GGGTAGCA | -0.108
CTGACACC | -0.174
GGAGATAA | 0.107
ACGGCGCA | 0.0681
AAATTTCA | 0.0121
AAATATAG | 0.117
GATTAATC | 0.117
AGAAATTC | 0.0349
AAACCCGA | 0.261
TCGGATAA | 0.143
GACGTAAA | 0.0343
ATTTCGAG | 0.141
GCTTACGA | 0.219
TAATATGA | 0.297
CATGACAA | 0.143
ATGGTTAA | 0.0266
CGCGTAAG | 0.158
AAATATGT | 0.286
AAAAAACG | 0.315
CACAGTAG | 0.0618
AGATCTAT | -0.115
GCCAGTAA | -0.206
